These results are taken from PubChem BioAssay.

Active and inactive are the calls of the source.

Experiment [1] is described as follows: optical density shifts of acrAB sulA E. coli – strain DRC41, OD650, 48 h, E. coli filamentation inducer project, primary screen (AID 1152).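 Further: E. coli MC1000 strain DRC41 lacking acrAB efflux pump and sulA.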 Particulars: higher = more signal, called active from +8 up or from −8 down.
A short description of experiment [2]: probe aLefty1 binding on compound microarray – biochemical, small-molecule microarray, 635/667 nm fluorescence, primary screen (AID 1153).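 Further: score merges spot fluorescence with signal-to-noise ratio from the scanned slide images.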 The settings on record: higher = more signal.
Experiment [3] can be described thus: plasmodial surface anion channel blockers, osmotic lysis – cell-based, P. falciparum Indochina, OD700, 1 h, primary screen (AID 1154). Particulars: P. falciparum Indochina infected RBC osmotic lysis, higher = more signal, called active from +8 up or from −8 down.
Experiment [4] can be described thus: plasmodial surface anion channel blockers, osmotic lysis – cell-based, P. falciparum Indochina, OD700, 2 h, primary screen (AID 1155).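 Further: lysis reports solute entry through the parasite surface anion channel PSAC.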 Particulars: P. falciparum Indochina infected erythrocytes, higher = more signal, called active from +8 up or from −8 down.
Experiment [5] is described as follows: changes in parasitized red cell lysis, either direction – P. falciparum Indochina, OD700, 3 h, PSAC antagonist project, primary screen (AID 1156). The settings on record: P. falciparum-infected erythrocytes, osmotic lysis, higher = more signal, called active from +8 up or from −8 down.
Experiment [6] is described as follows: plasmodial surface anion channel blockers, osmotic lysis – cell-based, P. falciparum Indochina, OD700, 18 h, primary screen (AID 1157). The settings on record: P. falciparum Indochina infected erythrocytes, osmotic lysis OD700, 18 h; higher = more signal, called active from +8 up or from −8 down.
A short description of experiment [7]: S6 kinase pathway phospho-S6 level changes – cell-based, A549, cytoblot, luminescence, serum-stimulated, primary screen (AID 1158).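 Further: serum-stimulated A549 lung adenocarcinoma cells; signal is phosphorylated S6 detected by cytoblot immunostaining with HRP secondary.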 The settings on record: 5 h, higher = more signal.
The target in experiment [8] is NADPH oxidase 2 (Homo sapiens) (UniProt P04839). Kind of experiment: compounds shifting NOX2 Amplex Red fluorescence – cell-based, HEK293-NOX2, PMA-stimulated, NOX inhibitor project, primary screen (AID 1159). Further: test concentration not given here. The settings on record: 45 min, higher = more signal, called active from +8 up or from −8 down.
Experiment [9] concerns the target NADPH oxidase 4 (Homo sapiens) (UniProt Q9NPH5). Nature of the experiment: compounds shifting NOX4 Amplex Red fluorescence – cell-based, HEK293-NOX4, tetracycline-induced, NOX inhibitor project, primary screen (AID 1160). Particulars: HEK293-NOX4, Amplex Red H2O2 fluorescence, 45 min; higher = more signal, called active from +8 up or from −8 down.
Experiment [10] concerns the target NADPH oxidase 5 (Homo sapiens) (UniProt Q96PH1). Kind of experiment: compounds shifting NOX5 Amplex Red fluorescence – cell-based, HEK293-NOX5, NOX inhibitor project, primary screen (AID 1161). The settings on record: HEK293-NOX5, ionomycin, 45 min, higher = more signal.
Experiment [11] can be described thus: compound effects on lung adenocarcinoma cell viability – A549, calcein-AM fluorescence, 48 h, basal, profiling panel (AID 1162). Further: test concentration not given here. The settings on record: higher = more signal.
Experiment [12] can be described thus: compound effects on differentiated 3T3-L1 adipocyte viability – cell-based, 3T3-L1 adipocytes, calcein-AM fluorescence, 48 h, basal, profiling panel (AID 1163). Further: test concentration not given here. Particulars: 3T3-L1 adipocytes viability, higher = more signal.
Experiment [13] can be described thus: compound effects on hepatocellular carcinoma cell viability – HepG2, calcein-AM fluorescence, 48 h, basal, profiling panel (AID 1164). Further: test concentration not given here. Particulars: higher = more signal.
Experiment [14] is described as follows: compound effects on multiple myeloma cell viability – MM1S, calcein-AM fluorescence, 48 h, basal, profiling panel (AID 1165).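 Further: viability of MM1S multiple myeloma cells under basal unstimulated conditions; test concentration not given here.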 The settings on record: higher = more signal.
Experiment [15] in a line: calcein-AM signal in unstimulated myeloma cells – cell-based, calcein-AM fluorescence, 48 h, PK04 Diversity Set, profiling panel (AID 1166).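 Further: cells grown under basal conditions without added stimulus; test concentration not given here.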 The settings on record: RPMI8226 myeloma viability, higher = more signal.
Experiment [16] in a line: JC-1 mitochondrial signal, unstimulated HepG2 cells – cell-based, JC-1 fluorescence, 24 h, 100 nL compound, profiling panel (AID 1167). Further: test concentration not given here. Particulars: HepG2 mitochondrial potential, higher = more signal.
Experiment [17] is described as follows: JC-1 mitochondrial signal, unstimulated adipocytes – cell-based, JC-1 fluorescence, 3T3-L1 adipocytes, 24 h, 100 nL compound, profiling panel (AID 1168). Further: test concentration not given here. Particulars: JC-1 mitochondrial fluorescence, higher = more signal, called active from +8 up or from −8 down.
The nature of experiment [18]: JC-1 mitochondrial signal, unstimulated myeloma cells – cell-based, JC-1 fluorescence, RPMI8226, 24 h, 100 nL compound, profiling panel (AID 1169). Further: test concentration not given here. Particulars: JC-1 mitochondrial potential fluorescence, higher = more signal.
The nature of experiment [19]: JC-1 mitochondrial signal, unstimulated MM1S myeloma – cell-based, JC-1 fluorescence, 24 h, 100 nL compound, profiling panel (AID 1170). Further: test concentration not given here. Particulars: MM1S mitochondrial potential, higher = more signal.
Experiment [20] is described as follows: resazurin metabolic signal in A549 cells – cell-based, resazurin fluorescence, 24 h, PK04 Diversity Set, profiling panel (AID 1171). Further: test concentration not given here. Particulars: A549 viability, higher = more signal, called active from +8 up or from −8 down. A general note: The colour change of resazurin is a common sign of viable cells or microbes.

Sequence of NADPH oxidase 5 (Homo sapiens) (Q96PH1 whole entry, looked up): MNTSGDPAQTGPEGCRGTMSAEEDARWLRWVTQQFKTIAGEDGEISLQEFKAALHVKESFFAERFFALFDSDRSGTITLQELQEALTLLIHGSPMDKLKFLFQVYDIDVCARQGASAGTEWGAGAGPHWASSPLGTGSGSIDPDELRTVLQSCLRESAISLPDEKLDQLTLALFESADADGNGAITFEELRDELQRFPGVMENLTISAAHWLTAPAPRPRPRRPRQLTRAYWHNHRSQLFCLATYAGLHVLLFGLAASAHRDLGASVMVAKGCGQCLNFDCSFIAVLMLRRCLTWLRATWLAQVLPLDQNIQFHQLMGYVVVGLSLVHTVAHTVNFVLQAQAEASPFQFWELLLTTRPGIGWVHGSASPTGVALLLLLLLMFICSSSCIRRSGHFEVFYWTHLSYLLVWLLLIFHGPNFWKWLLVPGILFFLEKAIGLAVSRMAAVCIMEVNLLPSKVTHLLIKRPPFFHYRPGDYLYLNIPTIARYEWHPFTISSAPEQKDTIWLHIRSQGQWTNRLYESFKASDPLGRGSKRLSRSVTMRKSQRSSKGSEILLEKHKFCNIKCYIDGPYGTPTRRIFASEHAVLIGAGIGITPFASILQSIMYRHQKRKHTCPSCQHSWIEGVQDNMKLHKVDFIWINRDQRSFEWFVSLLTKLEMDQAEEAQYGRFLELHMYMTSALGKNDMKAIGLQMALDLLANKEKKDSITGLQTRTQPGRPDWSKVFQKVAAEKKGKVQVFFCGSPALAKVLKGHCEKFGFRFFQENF
Sequence of NADPH oxidase 4 (Homo sapiens) (Q9NPH5 whole entry, looked up): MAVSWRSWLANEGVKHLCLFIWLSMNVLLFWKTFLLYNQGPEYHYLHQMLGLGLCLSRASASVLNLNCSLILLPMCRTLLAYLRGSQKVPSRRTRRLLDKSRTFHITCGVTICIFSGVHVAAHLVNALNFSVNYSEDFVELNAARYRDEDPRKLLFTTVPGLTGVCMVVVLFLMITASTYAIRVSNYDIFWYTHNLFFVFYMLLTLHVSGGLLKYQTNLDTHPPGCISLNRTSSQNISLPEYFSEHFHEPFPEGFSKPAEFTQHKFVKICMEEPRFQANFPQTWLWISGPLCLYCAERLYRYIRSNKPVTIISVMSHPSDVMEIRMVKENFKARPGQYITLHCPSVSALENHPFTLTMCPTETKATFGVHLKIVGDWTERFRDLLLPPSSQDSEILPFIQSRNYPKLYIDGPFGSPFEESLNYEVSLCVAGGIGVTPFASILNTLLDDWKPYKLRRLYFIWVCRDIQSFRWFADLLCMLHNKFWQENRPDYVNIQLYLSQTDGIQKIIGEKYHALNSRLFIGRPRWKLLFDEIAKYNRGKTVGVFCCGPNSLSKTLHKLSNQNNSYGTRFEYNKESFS
Sequence of NADPH oxidase 2 (Homo sapiens) (P04839 whole entry, looked up): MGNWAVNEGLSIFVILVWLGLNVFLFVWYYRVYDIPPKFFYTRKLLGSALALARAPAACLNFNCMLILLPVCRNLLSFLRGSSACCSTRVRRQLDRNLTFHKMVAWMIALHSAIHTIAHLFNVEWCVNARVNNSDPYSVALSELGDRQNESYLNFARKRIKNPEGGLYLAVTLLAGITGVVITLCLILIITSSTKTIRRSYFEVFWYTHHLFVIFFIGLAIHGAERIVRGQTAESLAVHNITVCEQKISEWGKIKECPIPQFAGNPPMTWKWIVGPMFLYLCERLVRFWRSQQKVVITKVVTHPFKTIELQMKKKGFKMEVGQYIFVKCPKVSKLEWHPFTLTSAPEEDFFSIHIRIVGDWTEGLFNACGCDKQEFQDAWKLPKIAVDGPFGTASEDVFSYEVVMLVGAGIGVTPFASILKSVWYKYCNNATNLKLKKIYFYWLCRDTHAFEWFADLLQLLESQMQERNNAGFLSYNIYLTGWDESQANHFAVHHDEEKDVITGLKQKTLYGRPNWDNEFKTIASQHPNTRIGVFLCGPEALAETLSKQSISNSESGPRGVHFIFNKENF

Regarding `COCCOC(=O)N1C(=O)[C@@]2(c3cc(C#Cc4ccc(OC)cc4)ccc31)[C@H](C(=O)N1CCN(c3ncccn3)CC1)[C@H]1C(=O)O[C@H](c3ccccc3)[C@H](c3ccccc3)N1[C@@H]2c1ccccc1OCCO`, the z-score in experiment [1] is 0.0325 (inactive); in experiment [3], 2.79 (inactive); in [4] it was 2.29 (inactive); in experiment [5], 0.641 (inactive); in experiment [6], 1.07 (inactive); in [7] it was -0.43. Moreover, the z-score in experiment [8] was 0.405 (inactive); in [9] it was 0.152 (inactive); in experiment [10] it was 1.06; in experiment [11], -0.457; in experiment [12], 0.0076; in experiment [13] it was 0.149. The z-score in experiment [14] is 0.325; in experiment [15], 0.204; in experiment [16], 0.57; in experiment [17] it was 2.03 (inactive); in experiment [18], -0.403; in experiment [19], -1.41. Further, the z-score in experiment [20] was -0.785 (inactive). Also, in [2], the composite z-score came to 0.406.

Consider `CC(C)CNC(=O)[C@@]1(c2ccc([N+](=O)[O-])cc2)CC(=O)N(C2CCCCC2)[C@@H]1c1ccc(CO)cc1I`, for which the z-score in experiment [1] was -0.826 (inactive); in experiment [3], 10.8 (active); in experiment [4] it was 2.15 (inactive); in experiment [5], 3.67 (inactive); in experiment [6] it was 0.794 (inactive); in [7], -0.183. Besides, the z-score is 0.685 (inactive) in experiment [8]; 0.486 (inactive) in experiment [9]; 1.74 in [10]; 0.304 in experiment [11]; 0.13 in experiment [12]; -0.108 in experiment [13]. The z-score in experiment [14] was -2; in experiment [15] it was -0.317; in experiment [16] it was 1.15; in experiment [17], -0.472 (inactive); in experiment [18] it was -0.296; in experiment [19] it was 0.0603. Also, the z-score in experiment [20] is 1.02 (inactive). Further, in experiment [2], the composite z-score was found to be 0.213.

Turning to `CC(C)(C)OC(=O)CC[C@]1(C(=O)O)N=C(c2ccc(OCCCO)cc2)O[C@H]1c1ccccc1CN=[N+]=[N-]`, the z-score is 0.59 (inactive) in experiment [1]; 16.3 (active) in [3]; 1.36 (inactive) in experiment [4]; 0.0614 (inactive) in [5]; 0.594 (inactive) in experiment [6]; 0.172 in experiment [7]. The z-score in [8] was 0.433 (inactive); in experiment [9], 1.01 (inactive); in experiment [10], 1; in experiment [11], 0.61; in experiment [12], -0.788; in experiment [13] it was 0.682. The z-score was 0.519 in experiment [14]; 0.375 in experiment [15]; 1.43 in experiment [16]; 1.05 (inactive) in [17]; -0.697 in [18]; -0.738 in [19]. Also, the z-score in experiment [20] is -0.245 (inactive). This molecule also showed a composite z-score in [2] of 0.0355.

For the molecule `O=C1O[C@@H](c2ccccc2)[C@@H](c2ccccc2)N2[C@@H](c3ccc(O)cc3)[C@]3(C(=O)Nc4ccc(C#CCCO)cc43)[C@@H](C(=O)NC[C@H](O)c3ccccc3)[C@H]12`, the z-score is 0.646 (inactive) in [1]; 2.75 (inactive) in [3]; 0.31 (inactive) in experiment [4]; 0.283 (inactive) in [5]; 0.0695 (inactive) in experiment [6]; -0.318 in experiment [7]. Moreover, the z-score was -0.247 (inactive) in [8]; -0.718 (inactive) in experiment [9]; -0.159 in experiment [10]; 0.479 in [11]; 0.269 in experiment [12]; 0.333 in experiment [13]. Moreover, the z-score in experiment [14] was -0.121; in [15], 0.671; in experiment [16] it was -1.93; in [17] it was -1.16 (inactive); in [18], 0.198; in [19], -0.667. Further, the z-score in experiment [20] is 0.588 (inactive). This molecule also displayed a composite z-score in [2] of 0.279.

Turning to `NCCCCCNC(=O)[C@@H]1C[C@@H]2C(=O)N[C@@H](CCCCN)C(=O)N2[C@@H]1c1cccc(OCCO)c1`, the z-score is 1.17 (inactive) in experiment [1]; 0.539 (inactive) in experiment [3]; 0.0681 (inactive) in experiment [4]; 1.24 (inactive) in experiment [5]; 0.0802 (inactive) in experiment [6]; -0.157 in experiment [7]. The z-score in experiment [8] is 0.141 (inactive); in experiment [9], 0.557 (inactive); in experiment [10] it was 0.582; in [11] it was 0.338; in experiment [12], 0.337; in experiment [13], 0.68. The z-score in experiment [14] was 0.89; in experiment [15] it was 0.269; in [16], 0.0184; in experiment [17] it was 1.37 (inactive); in experiment [18], -0.698; in experiment [19], -0.362. Further, the z-score in [20] was 0.714 (inactive). Further, in experiment [2], the composite z-score is -0.432.

For `COCCOC(=O)N1C(=O)[C@@]2(c3cc(C#CC4=CCCCC4)ccc31)[C@H](c1ccc(O)cc1)N1[C@H](c3ccccc3)[C@H](c3ccccc3)OC(=O)[C@H]1[C@@H]2C(=O)Nc1nc2ccccc2s1`, the z-score in [1] is -0.567 (inactive); in experiment [3] it was 2.09 (inactive); in [4], 1.76 (inactive); in experiment [5], 0.599 (inactive); in experiment [6], 1.81 (inactive); in experiment [7], -0.507. In addition, the z-score in [8] was 1.55 (inactive); in experiment [9], -0.0515 (inactive); in [10] it was 0.897; in experiment [11], -0.0695; in experiment [12] it was -0.898; in experiment [13], 0.0669. In addition, the z-score is -1.01 in experiment [14]; -1.65 in experiment [15]; -2.79 in experiment [16]; -0.451 (inactive) in experiment [17]; -0.941 in experiment [18]; -0.887 in experiment [19]. Also, the z-score in [20] is -0.304 (inactive). Moreover, the composite z-score in experiment [2] is 0.571.
